# Key:
# Experiment in all cases: PBM binding z-score (relative to random genomic background probes); higher = stronger binding; sequences stand for … in GC…GCGATTGACAGCGTAGAATGAAGG
# [1] = tested on: FXR:RXRa (NR concentration 270 nM, RXRa partner concentration 90 nM)
# Method in brief: (§1)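 Antibodies against each partner of ligand-free nuclear receptor dimers (one per run) detected binding on custom Agilent 4×180K protein-binding microarrays after 1 h incubation. The double-stranded probes had 34-nt variable regions carrying direct-repeat seeds, single-nucleotide variants, half-site ablations and random human genomic background sequences. Binding z-scores, from regression-normalized fluorescence, use the random background probes as reference.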
# [2] = tested on: LXRa:RXRa (NR concentration 270 nM, RXRa partner concentration 90 nM)
# Method in brief: as §1
# [3] = tested on: LXRa homodimer (NR concentration 270 nM)
# Method in brief: as §1
# [4] = tested on: LXRb:RXRa (NR concentration 270 nM, RXRa partner concentration 90 nM)
# Method in brief: as §1
# [5] = tested on: LXRb homodimer (NR concentration 270 nM)
# Method in brief: as §1
# [6] = tested on: PPARa:RXRa (NR concentration 270 nM, RXRa partner concentration 90 nM)
# Method in brief: as §1
# [7] = tested on: PPARg:RXRa (NR concentration 180 nM, RXRa partner concentration 90 nM)
# Method in brief: as §1
# [8] = tested on: PPARg:RXRa 270nM:90nM, anti-RXR (NR concentration 270 nM, RXRa partner concentration 90 nM)
# Method in brief: as §1
# [9] = tested on: PPARg:RXRa 30nM:10nM, anti-RXR (NR concentration 30 nM, RXRa partner concentration 10 nM)
# Method in brief: as §1
# [10] = tested on: PPARg:RXRa 90nM:30nM, anti-RXR (NR concentration 90 nM, RXRa partner concentration 30 nM)
# Method in brief: as §1
Sequence,PBM binding z-score [1],PBM binding z-score [2],PBM binding z-score [3],PBM binding z-score [4],PBM binding z-score [5],PBM binding z-score [6],PBM binding z-score [7],PBM binding z-score [8],PBM binding z-score [9],PBM binding z-score [10]
CCGGCTGGGGCATAAGGTTACCATAAGCCAGCCC,-0.0908,1.73,-0.45,0.426,-1.54,1.11,0.631,1.5,-0.332,0.706
TCTGCAAGGTCAGTTGGTCAGCTAACGAGCTGCC,4.25,2.88,-0.037,2.09,1.17,3.4,1.45,2.47,1.5,1.72
GCGACTGGGGCATCAGCGGGTTACCATAACTTAA,-0.361,-0.573,-0.505,0.433,-0.992,1.11,0.815,0.669,-0.383,0.237
GCGACTGGGGCATCAGGAGGTTACCATAACTTAA,0.0636,0.325,0.0698,0.842,-1.05,1.7,1.35,1.26,0.00065,0.599
TCTTGTAGATCAAAGTTTAAGAAAGCCGAAGCCT,0.983,1.1,0.0318,0.659,0.169,2.46,4.04,5.01,5.17,5.73
AGAACGAGGGCACGCTGAGTTGAAAGCAGAGTAG,0.945,0.542,-0.955,0.276,-0.933,2.38,2.11,1.77,0.0784,1.03
AGAACGAGGGCACGCTGAGTTGATATCAGAGTAG,0.635,0.337,-0.489,-0.0642,-0.77,2.02,2.14,1.79,0.489,1.22
TATACAGGCTCAAAGGCCAGAGTACGAATGTCGA,-0.0411,0.0342,-0.184,-0.265,-0.0867,0.221,1.03,1.75,0.77,1.4
GATACAGGGTCAGCTAGAGGCCAGAGCATGGAAA,4.96,2.87,-0.62,2.42,-0.712,4.58,3.81,3.58,1.01,2.09
GGAACGAGGGCATTCGAGTTGAAAGCATGGCGAT,1.15,2.67,-0.268,0.406,-1.04,1.85,0.762,0.887,-0.332,0.259
CAAACAGGGTCAGCTAGGCCAGAGTAGGGACGGC,4.65,2.73,-0.316,2.21,0.0212,4.47,3.5,3.57,0.838,2.35
CGTCAAAGTTCAACTAAAGTAACGTAAAGCACGC,6.66,6.26,3.94,4.14,2.66,4.93,5,5.38,2.2,4.09
TCATATAGTTAAATGCTAGGTGAAAGTCCGATCT,0.982,0.66,0.335,0.729,0.331,0.834,0.464,2.11,3.69,2.89
CGAACTAGGTCATAACAGGACAGTGAAGGATGAT,3.19,4.15,0.43,1.95,0.0725,4.26,6.94,6.14,3.52,5.3
ATCTCTAGGTAACCAAGTTCAGTGTATGCCGAAC,0.4,0.852,0.996,0.524,0.803,1.06,0.577,0.99,0.331,0.721
TATACAGGGTCAAAGGCCTGAGTACGAATGTCGA,7.13,6.36,2.31,4.5,2.28,5.81,6.92,6.47,3.45,5.74
TGTCAAAGTTCAAAGGTAACGTAGGTATCCACAC,6.64,6.44,4.15,4.46,1.58,5.79,8.31,7.65,4.86,7.25
CCTTACGGGTCACGAGGTTATAACACGACGAGCG,6.57,4.63,0.527,4.2,-0.0357,6.03,7.47,6.56,3.19,5.53
CAAACTAGGTCCCAGAGGTCAAAGTCCGTGCGTA,4.91,5.18,5.61,5.18,1.42,4.98,4.51,4.75,2.13,4.08

Sequence,PBM binding z-score [1],PBM binding z-score [2],PBM binding z-score [3],PBM binding z-score [4],PBM binding z-score [5],PBM binding z-score [6],PBM binding z-score [7],PBM binding z-score [8],PBM binding z-score [9],PBM binding z-score [10]
ATCTCTAGGTAAAGTTCAGTGAAAGATCGATAGA,1.38,2.08,1.69,1.3,0.964,2.35,3.26,4.38,2.33,3.93
GCTTGTTGATCAAGGTTAAGAAAGACTAAGCTAA,-0.091,0.792,-0.456,0.239,-0.437,1.09,-0.203,0.401,-0.0921,0.472
TCTTGTAGATTAAAGGTTAAGAAAGCCGAAGCCT,1.25,1.98,0.568,1.82,0.134,3.56,5.78,6.6,6.85,7.33
TCGAGTAGGTTACCCATGGGGCATTCAGCTTTCT,0.292,1.66,-0.443,0.752,-0.79,1.09,0.462,1.36,1.23,1.18
AGCTCTAGGTAAGACTCAGTTCAGTGAAGAACGC,-0.104,0.132,0.197,-0.188,-0.399,-0.0359,-0.139,0.0762,0.0391,-0.261
CCAGACAGGTGAGAGGGTAACTCAGCCTCGATTA,0.0104,0.0679,-0.0244,0.043,-0.609,1.65,1.99,2.94,0.655,2.18
CCTTACGGCTCAAGGTTATAGCACGGGTGGTACG,0.272,0.347,0.117,0.126,-0.259,0.445,0.607,0.552,0.388,0.076
CTCGAAAGGTCGTGCACAGGTGAGTATACCAAAC,5.53,4.43,0.217,4.18,0.385,5.18,3.43,4.58,1.66,3.05
ATTTCTAGGTAAAAGTTCAGTGAATCCCGAGGAT,1.14,1.71,1.53,1.49,1.12,5.27,9.08,8.85,8.73,10.6
CTACCAAGGTGAACAAGGACGTTGATTACTATTC,0.78,0.235,0.0356,0.647,-0.411,0.963,0.812,0.636,0.194,0.209
CCTACTGGGGCATTCAGAGGTCATTGATCATATG,3.08,4.37,6.25,3.91,0.359,4.07,3.34,4.13,1.23,3.12
CCTAGCAGGCCAATCTCGGTCACTCAAGGCTTGA,0.604,2.68,0.339,-0.0855,-0.585,0.406,-0.312,-0.384,-1.26,-0.439
TAGCCTAGGTCAATGGGCCAGTATAGTACGCATC,3.09,2.16,-0.016,1.51,-0.146,3.27,2.95,2.83,0.834,1.67
ATTAGCAGGCCAAGGGTCACTCAAGATTAGTCCG,2.8,2.8,0.436,2.69,-0.147,4.73,7.98,7.44,6.52,7.55
CCTTACGGGTCACTGACAGGTTATCGCATTTGGA,5.35,4.35,0.422,3.38,0.0444,5.12,4.53,4.36,1.04,2.96
CCGACTGTGGCAAGGTTACCATAACGCACAGCCA,0.166,0.546,-0.172,0.46,-0.922,1.07,1.1,0.984,-0.132,0.352
TTACCAGGGTGAAAGGTCGTTGATGCACGCCTTG,3.76,3.21,0.701,3.12,-0.0752,5.36,8.62,7.7,6.89,9.22
ACTATTAGTTGACACGAGGGCAACCGATAGGTTG,1.1,1.04,0.219,0.64,0.129,1.21,1.06,0.472,0.354,0.356
AGGATGAGGTTACCAAAGATCAGGGAAACGCTTG,1.74,6.04,0.206,3.17,0.353,2.93,1.55,1.76,0.744,1.12

# Reference: the supplement of paper PMC6555819
